Measurements as given in PubChem BioAssay.
Activity calls are given as the source filed them.

Columns and labels:
[1] = target: Albumin (Bos taurus) (UniProt P02769); experiment: compounds binding labelled BSA control protein – biochemical, small-molecule microarray, Alexa647 label, 635/667 nm fluorescence, artefact control for SMM control protein annotation, profiling panel (AID 1118); conditions: BSA-A647 binding, fluorescence 635 nm, higher = more signal;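 note: score merges 667 nm emission intensity and signal-to-noise per printed compound spot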
Albumin (Bos taurus), sequence (P02769 whole entry, looked up): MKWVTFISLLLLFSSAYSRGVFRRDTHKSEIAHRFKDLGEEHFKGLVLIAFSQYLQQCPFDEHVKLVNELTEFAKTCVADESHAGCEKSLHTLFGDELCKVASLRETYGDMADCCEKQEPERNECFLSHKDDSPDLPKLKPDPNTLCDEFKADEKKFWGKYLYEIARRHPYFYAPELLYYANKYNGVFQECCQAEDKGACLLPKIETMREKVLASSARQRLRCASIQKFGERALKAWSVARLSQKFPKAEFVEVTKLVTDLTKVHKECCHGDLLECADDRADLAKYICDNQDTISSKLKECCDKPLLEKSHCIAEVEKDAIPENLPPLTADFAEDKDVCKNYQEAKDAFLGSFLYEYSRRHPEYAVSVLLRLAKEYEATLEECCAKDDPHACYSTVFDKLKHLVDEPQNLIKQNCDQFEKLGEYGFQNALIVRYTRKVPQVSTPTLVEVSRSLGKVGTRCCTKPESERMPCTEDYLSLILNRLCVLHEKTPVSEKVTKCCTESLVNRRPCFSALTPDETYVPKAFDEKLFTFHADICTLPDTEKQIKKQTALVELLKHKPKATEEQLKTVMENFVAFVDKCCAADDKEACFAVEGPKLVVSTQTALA

[2] = probe aXIP binding to arrayed compounds – biochemical, NeuroSMM set, 635/667 nm fluorescence, primary screen (AID 1119); conditions: small-molecule microarray, higher = more signal, called active from +8 up or from −8 down;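 note: probe is the protein aXip251-270 applied at 1 µg/mL to compound-printed slides; binding of probe to printed compounds measured as 667 nm fluorescence plus signal to noise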
[3] = probe aNOTCH3 binding on compound microarray – biochemical, small-molecule microarray, 635/667 nm fluorescence, primary screen (AID 1120); conditions: higher = more signal;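 note: probe is a biotin-tagged antibody raised against NOTCH3 rather than NOTCH3 protein; score merges spot fluorescence near 667 nm with spot signal to noise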
[4] = probe aNOTCH2 binding on compound microarray – biochemical, small-molecule microarray, 635/667 nm fluorescence, primary screen (AID 1121); conditions: higher = more signal;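 note: score merges feature fluorescence read at 667 nm with its signal to noise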
[5] = target: Carbonic anhydrase 2 (Homo sapiens) (UniProt P00918); experiment: compounds binding carbonic anhydrase 2 – biochemical, small-molecule microarray, Alexa647-labelled CAII, profiling panel (AID 1122); conditions: CAII-A647 binding fluorescence, higher = more signal
[6] = COS7 lysate on small-molecule microarray, probe aHis, 635 nm (AID 1123); conditions: COS7 cell lysate, fluorescence, higher = more signal;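 note: z-score combines 667nm fluorescence intensity with signal-to-noise per printed compound spot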
[7] = probe aLAP1 signal on lysate-treated microarray – cell lysate, small-molecule microarray, COS7 lysate, primary screen (AID 1124); conditions: probe aLAP1, fluorescence, higher = more signal;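 note: lysate comes from COS7 cells expressing LAP1 and is applied at 0.3 µg/mL; score merges spot fluorescence near 667 nm with signal-to-noise over triplicate slides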
[8] = test system: Sam68 (KHDRBS1); experiment: compounds binding KHDRBS1 protein – biochemical, small-molecule microarray, 635 nm fluorescence, primary screen (AID 1125); conditions: higher = more signal;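 note: score merges 667 nm channel intensity with signal to noise over triplicate slides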
[9] = test system: Chordin-like protein 2 (CHRDL2); experiment: compounds binding chordin-like 2 – biochemical, small-molecule microarray, 635 nm fluorescence, primary screen (AID 1126); conditions: fluorescence 635 nm, higher = more signal;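 note: printed compound slides probed with Chrdl2 protein at 4 µg/mL for 1 h at 4 C; score merges 667 nm emission intensity with signal to noise over three replicate slides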
[10] = target: Concanavalin-A (Canavalia ensiformis) (UniProt P02866); experiment: compounds binding concanavalin A lectin – biochemical, small-molecule microarray, Alexa647 label, 635 nm, artefact control for SMM control protein annotation, primary screen (AID 1127); conditions: ConA-A647 binding fluorescence, higher = more signal;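 note: z combines 667 nm emission intensity with signal-to-noise across three replicate slides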
Concanavalin-A (Canavalia ensiformis), sequence (P02866 whole entry, looked up): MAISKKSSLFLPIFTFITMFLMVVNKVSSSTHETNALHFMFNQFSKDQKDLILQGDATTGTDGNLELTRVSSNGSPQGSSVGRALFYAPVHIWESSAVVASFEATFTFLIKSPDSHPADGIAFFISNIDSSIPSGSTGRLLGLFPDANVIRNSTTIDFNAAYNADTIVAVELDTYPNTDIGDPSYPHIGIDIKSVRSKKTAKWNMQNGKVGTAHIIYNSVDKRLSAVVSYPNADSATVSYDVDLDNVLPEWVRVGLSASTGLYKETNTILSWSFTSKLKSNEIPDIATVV

Row | Compound | composite z-score [1] | composite Z-score [2] | composite z-score [3] | composite z-score [4] | composite z-score [5] | composite z-score [6] | composite z-score [7] | composite z-score [8] | composite z-score [9] | composite z-score [10]
1 | Cc1cccc(/C=C/C=O)c1 | 0.92 | -0.77 (inactive) | -0.139 | -0.104 | -0.0363 | 0.93 | 0.364 | 0.339 | -0.058 | 0.786
2 | Cc1ccc(S[C@]2(C(=O)NCCN3CCOCC3)CC(=O)N(C3CCCCC3)[C@@H]2c2ccc(CO)cc2)cc1 | 0.869 | 0.562 (inactive) | 0.0525 | -0.0621 | 0.617 | 1.83 | 0.437 | 1.16 | -0.179 | 1.07
3 | C=C[C@@H](C)[C@@H](OC(=O)Nc1ccc(OC)cc1)c1ccc(O)c2ccccc12 | 0.199 | 0.725 (inactive) | -0.155 | -0.183 | 0.283 | 0.516 | -0.0028 | 0.349 | 0.897 | 0.323
4 | COc1ccc([Si](C)(C)[C@@H]2[C@@H](CCO)O[C@]3(C(=O)N(Cc4ccccc4)c4ccc(N(C=O)c5ccccc5)cc43)[C@H]2C)cc1 | 0.624 | 1.04 (inactive) | -0.159 | -0.0682 | 0.497 | 0.937 | 0.719 | 0.601 | -0.15 | 0.762
5 | OCCCc1cc[n+](Cc2cccc(OC(F)(F)F)c2)cc1 | 0.589 | 0.755 (inactive) | 0.147 | -0.101 | 0.842 | 2.02 | 0.348 | 1.28 | 0.421 | 1.09
6 | COc1ccc([Si](C)(C)[C@H]2[C@H](CC(=O)N3CCC[C@H]3CO)O[C@@]3(C(=O)N(Cc4cccc(N5CCC5=O)c4)c4ccccc43)[C@@H]2C)cc1 | -0.654 | -0.804 (inactive) | 0.229 | -0.0392 | 0.395 | 0.789 | -0.0115 | 1.31 | 0.95 | 0.759
7 | C=C(CCCC)C(=O)CC[C@@H](OC(=O)c1ccccc1-c1ccccc1C(=O)O)c1ccc(CO)o1 | 0.26 | -0.27 (inactive) | 0.135 | -0.0028 | 0.549 | 0.413 | 0.941 | 1.18 | 0.593 | 0.786
8 | CC(C)C(CO)N1C(=O)[C@@H]2[C@H]3C(=O)OCC=C[C@H]3OC23C=CCN(c2ccc4ccccc4c2)C(=O)[C@@H]13 (stereo not given in full) | -0.524 | 0.508 (inactive) | -0.193 | -0.155 | 0.561 | -0.572 | 0.42 | -0.878 | -1.32 | -0.362
9 | O=C1C[C@@](C(=O)O)(c2ccc([N+](=O)[O-])cc2)[C@@H](c2ccc(CO)cc2I)N1C1CCCCC1 | 0.909 | 0.477 (inactive) | 0.18 | -0.0397 | 0.673 | 1.95 | -0.405 | 0.765 | -0.422 | 1.15
10 | O=C(NCc1ccccc1)[C@@H]1c2ccccc2C(=O)N(C2CCCCC2)[C@H]1c1ccc(CO)cc1 | 0.654 | 0.142 (inactive) | -0.112 | -0.286 | 0.795 | 0.642 | 1.78 | 0.467 | -0.475 | 0.335
11 | C=C(COC)C(=O)CC[C@H](OC(=O)c1cccnc1)c1ccccc1OCCO | 0.233 | 0.708 (inactive) | 0.217 | -0.0846 | 0.286 | 0.765 | 0.591 | 1.32 | 0.906 | 0.475
